Only some compounds are listed: those with a hit (about 9.4% of all), similar ones and a draw of the others.
ELG1 genotox = qHTS screen for small molecules that induce genotoxicity in human embryonic kidney (HEK293T) cells expressing luciferase-tagged ELG1 | HEK293T ELG1-luciferase reporter, luminescence, 16 h | Potency, µM (doses to about 46 µM), inactives show top-dose activity change, positive = activation, usual class: activators | 1.3% of 330,000 active | AID 504466, 2011; also: % of control where 0% means no effect; nearly all actives have a fitted effect of over 60% in size
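After overnight (16 hr) compound treatment at 37 °C, ELG1-luciferase HEK293T cells were lysed with ONE-Glo; luminescence quantified 30 min later at room temperature.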
SMN2 splice enh = qHTS Assay for Enhancers of SMN2 Splice Variant Expression; Potency, µM (top dose mostly 46.1 µM), for inactives: at the highest dose activity change, positive = activation, actives largely listed as activators; AID 1458, 2008; HEK293 SMN2-luciferase splicing reporter, luminescence, 30-36 h; 2.8% of 210,000 active; also: % of control where 0% means no effect; nearly all actives have a fitted effect of over 55% in size
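HEK293 cells carry an SMN2 […]–luciferase reporter in which exon 7 inclusion puts luciferase in frame. Cells were plated 10-12 h before compound addition, then incubated 30-36 h at 37C. ONE-Glo luminescence was read; sodium butyrate at 4.5 mM final served as control.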
FLuc counter = qHTS profiling assay for firefly luciferase inhibitor/activator using purifed enzyme and Km concentrations of substrates (counterscreen for miR-21 project); Luciferin 4-monooxygenase (Photinus pyralis), P08659; purified FLuc, Km substrates, luminescence inhibition; Potency, µM (doses to about 57.5 µM), inactives show at the highest dose activity change, negative = inhibition, hits mostly inhibitors; 6.9% of 360,000 active; AID 588342, 2011;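 also: plate controls were vehicle for no effect and reference inhibitor for full effect; nearly all actives have a fitted effect of over 55% in size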
Target sequence (P08659 whole entry, looked up): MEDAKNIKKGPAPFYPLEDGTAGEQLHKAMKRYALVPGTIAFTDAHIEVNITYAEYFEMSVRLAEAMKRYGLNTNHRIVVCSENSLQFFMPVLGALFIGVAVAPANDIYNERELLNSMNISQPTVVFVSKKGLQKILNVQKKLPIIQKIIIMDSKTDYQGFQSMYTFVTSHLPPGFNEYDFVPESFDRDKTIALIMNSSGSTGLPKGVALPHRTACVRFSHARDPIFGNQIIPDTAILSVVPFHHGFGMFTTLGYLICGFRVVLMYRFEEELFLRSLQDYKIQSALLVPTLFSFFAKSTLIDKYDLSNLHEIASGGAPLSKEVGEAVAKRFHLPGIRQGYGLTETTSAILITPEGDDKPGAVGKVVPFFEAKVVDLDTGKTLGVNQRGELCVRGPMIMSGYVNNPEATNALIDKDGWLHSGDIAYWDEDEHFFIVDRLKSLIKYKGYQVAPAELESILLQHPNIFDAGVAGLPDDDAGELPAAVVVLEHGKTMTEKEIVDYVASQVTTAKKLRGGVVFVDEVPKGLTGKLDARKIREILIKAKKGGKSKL
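Purified P. pyralis luciferase, 10 nM final, with Km-level 10 uM D-luciferin and 10 uM ATP in 50 mM Tris acetate pH 7.5, 10 mM Mg acetate, 0.01% Tween-20, 0.05% BSA; 6-point qHTS titration about 60 µM downward; luminescence read.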
ELG1 DNA repair = qHTS screen for small molecules that inhibit ELG1-dependent DNA repair in human embryonic kidney (HEK293T) cells expressing luciferase-tagged ELG1; 2.3% of 330,000 active; HEK293T ELG1-luciferase reporter, luminescence, 16 h; DNA damage induced by 5-fluorouridine; Potency, µM (doses to about 46.1 µM), without a hit: at the top dose activity change, negative = inhibition, most hits filed as inhibitors; also: % is scaled to controls: 0 for no effect and ±100 for the full control effect; nearly all actives have a fitted effect of over 55% in size
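Cells (2,000 per well) received 5-fluorouridine plus test compound or DMSO and were incubated 16 hr at 37 °C, 5% CO2. Luciferase activity was read by luminescence 30 min after ONE-Glo addition; signal suppression marked inhibition of damage-induced ELG1 function.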
NPC1 prom act = qHTS Assay for NPC1 Promoter Activators. Huh7 NPC1 promoter luciferase reporter, 24 h. Potency, µM (titrated, usually from 9.22 µM), inactives show at the highest dose activation, most hits filed as activators. 2.4% of 320,000 active. AID 485313, 2010; also: % of control where 0% means no effect; nearly all actives have a fitted effect of over 60% in size
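NPC1 promoter–luciferase Huh7 cells; 24 h compound; luminescence.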
Rab9 prom act = qHTS Assay for Rab9 Promoter Activators | Huh7 Rab9 promoter-luciferase reporter, luminescence, 24 h | Potency, µM (series often up to 9.22 µM), without a hit: at the top dose activation, negative = inhibition, usual class: activators | 2.8% of 320,000 active | AID 485297, 2010; also: % of control where 0% means no effect; nearly all actives have a fitted effect of over 60% in size
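Luciferase signal after 10 min detection reagent at ambient indicates Rab9 promoter upregulation; stably transfected Huh7 cells were treated 24 h with compound in DMSO at 37 °C, 5% CO2.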
The depositor's hits bear a star; u = inconclusive; x = not tested or not shown; [ ] = remark or other dose. Calls follow the shape of the dose curve; as a rule, active = well fitted curve in the direction sought with a large enough effect; inconclusive = small, poorly fitted or top-dose-only effect, or another doubt; inactive = no such curve, though single readings can be large; an effect the other way counts as inactive or inconclusive. Potency is read from the fitted curve at half-maximal effect.

SMILES	ELG1 genotox	SMN2 splice enh	FLuc counter	ELG1 DNA repair	NPC1 prom act	Rab9 prom act
CC1=C(C(=O)OC2CCCC2)C(c2ccc(F)cc2F)CC(=O)N1 (stereo not given)	x	-15%	0%	x	x	x
CCN(CC)C(=O)C1=CC(c2ccc3c(c2)OCO3)=NS(=O)(=O)N1C	x	x	-11%	x	x	x
CC(C)(C)N1C(=O)c2ccc(C(=O)Nc3nccs3)cc2C1=O	u	16%	3.4µM*	u	3.5µM*	2.8µM*
CCOc1ccc(-n2c(C)cc(/C=C3/C(=N)N4C(=NC3=O)SN=C4S(C)(=O)=O)c2C)cc1	4%	-6%	17µM*	-2%	-1%	-2%
O=C(CN1C(=O)COc2ccccc2C1=O)c1ccc2c(c1)OCCO2	5%	x	6.7µM*	u	-4%	-3%
Cc1nnc2c3cnn(-c4ccc(Cl)cc4)c3ncn12	21µM*	-8%	u	u	u	u
Cc1cc(C)c2nc(NC(=O)c3ccc(OCC4CCCO4)cc3)sc2c1 (stereo not given)	-3%	-59%	11µM*	6%	-18%	-25%
CC1CCCCN1C(=O)Cn1c(SCC(=O)N(C)c2ccccc2)nc2ccccc21 (stereo not given)	x	x	-1%	x	x	x
O=S(=O)(NCc1ccc(Cl)cc1)c1ccc2[nH]c3c(c2c1)CCCC3	x	x	-15%	x	x	x
COc1c(Cl)cc(Cl)cc1/C=N/NC(=O)c1nnn(-c2nonc2N)c1CN1CCC(C)CC1	3%	x	4%	3%	0%	2%
O=C(Cc1ccc(Cl)cc1)Nc1ccc2oc(-c3ccccc3F)nc2c1	x	14%	-14%	x	x	x
O=C(NCc1ccccn1)c1ccc(Cl)s1	13%	-20%	0%	u	1%	14%
COc1ccccc1N1CCN(c2csc3ccccc3c2=O)CC1	x	x	11µM*	x	x	x
CN(C)c1ccc(NS(=O)(=O)c2cc(Cl)ccc2Cl)cc1	5%	-8%	19µM*	18%	-2%	0%
COc1ccc(NC(c2ccccc2)c2ccncc2)cc1 (stereo not given)	-1%	x	1%	26µM*	-11%	-6%
COc1cccc(CNc2ccc(Br)cn2)c1O	u	14µM*	1.5µM*	u	1µM*	2.8µM*
C/C(NC(=O)c1ccccc1)=C1/C(=O)CC2C1C2(C)C (stereo not given)	u	-4%	15µM*	u	29%	u
N#CCCN/N=C(/Cc1nc2ccccc2[nH]1)c1ccc(Cl)cc1	u	14µM*	27µM*	u	24%	u
CCOC(=O)C1CCCN(C(=O)Cn2ncn3c(cc4sc(CC)cc43)c2=O)C1 (stereo not given)	x	-13%	-2%	x	x	x
COc1ccc(Nc2nc3ccccc3n3cnnc23)cc1	5%	u	-13%	u	-4%	-3%
CCC(=O)Nc1cccc(C(=O)/C=C/c2cccs2)c1	12%	-64%	12µM*	0%	26%	u
NS(=O)(=O)c1ccc(NC(=S)Nc2ccn(Cc3cccc4ccccc34)n2)cc1	-7%	x	2%	21µM*	-10%	-7%
Cc1ccccc1Nc1c(-c2ccco2)nc2c(C)cccn12	x	16µM*	13µM*	x	x	x
Cc1nnsc1Sc1ccccn1	10%	1%	3%	u	-14%	0%
Clc1ccccc1OCc1nc(-c2ccccn2)no1	4.6µM*	4.5µM*	1.9µM*	u	0.45µM*	0.32µM*
Cc1ccc(C)c(NC(=O)c2ccc(CN3CC(=O)N4CCCCC4C3=O)cc2)c1 (stereo not given)	x	x	-1%	x	x	x
CCn1c(C(=O)N2CCCC(C(=O)NCCCOC)C2)cc2sccc21 (stereo not given)	x	-5%	-7%	x	x	x
CC1CN(C(=O)N2CCC(C(=O)N3CCN(c4ccccc4)CC3)CC2)c2cc(Cl)ccc2O1 (stereo not given)	x	x	-2%	x	x	x
